Measured values: PubChem BioAssay
Potency and affinity values are given separately. Unmarked numbers belong to inactive results. The rule behind the calls is not given here.

Experiment: toxicity toward HepG2 liver cells – cell-based, plate reader, cherry-pick, antagonist series, cytotoxicity control, dose response (AID 743416);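 note: 0% = neutral control wells and -100% = positive control wells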
Settings: series mostly up to 26 µM; activity change, negative = cytotoxicity: at the top concentration

Row | SMILES | activity change, negative = cytotoxicity
1 | O=C(Nc1cccc(C(=O)O)c1)Nc1ccccc1Cl | -1.25%
2 | COC(=O)c1ccc2nc(-c3cccc(N)c3)cn2c1 | -5.25%
3 | C=CCNC(=O)c1c(Cl)nc(C)c([N+](=O)[O-])c1C | 6.73%
4 | Cn1cccc1C(=O)OCC(=O)Nc1ccc2c(c1)OCCO2 | 7.53%
5 | Cc1ccc2nc(-c3ccc(NC(=O)COC(=O)c4ccco4)cc3)sc2c1 | 9.1%
6 | COCCCNc1ccn2nc(-c3ccccc3)cc2n1 | 44%
7 | COc1ccc(S(=O)(=O)N2CCCCN3[C@H](CO)[C@H](c4ccc(-c5cccnc5)cc4)[C@@H]3C2)cc1 | -4.72%
8 | O=C(Nc1cccc(O)c1)c1cc(-c2ccc3c(c2)OCO3)on1 | 0.176%
9 | Cc1c(NC(=O)c2ccc(-c3ccccc3)cc2)cccc1C(=O)O | -3.78%
10 | COc1cc(NC(=O)c2cccc3c(-c4cnn(C)c4)coc23)cc(OC)c1OC | 11.3%
11 | O=C(O)c1ccc(N/N=C/c2ccc3ncccc3c2)cc1 | -8.67%
12 | Cc1ccccc1C(=O)Nc1nnc(-c2ccco2)s1 | 7.28%
13 | Cc1c(C)c2ccc(OCC(=O)Nc3nccs3)cc2oc1=O | 0.352%
14 | O=C(CN1CCOc2ccccc21)NCc1ccc(F)cc1 | 2.54%
15 | c1nc(CCO[C@H]2CCCCO2)cc2cc3c(cc12)OCO3 | -4.92%
16 | C[C@H](CO)N1C[C@H](C)[C@H](CN(C)C(=O)Nc2ccc(F)cc2)OCCCC[C@H](C)Oc2ccc(NC(=O)C3CCCCC3)cc2C1=O | 70.2%
17 | FC(F)(F)c1cccc(CC2CN(Cc3ccccc3)Cc3ccccc3N2c2cc(Cl)cc(Cl)c2)c1 (stereo unspecified) | -1.78%
18 | O=C(O)c1ccc(-c2noc(-c3ccccc3Cl)n2)cc1 | 75.1%
19 | COCCn1c(C)cc(C(=O)CSc2nnnn2C2CCCC2)c1C | -5.42%
20 | O=C(CCCc1ccccc1)Nc1cccc(C(=O)O)c1 | -4.95%
21 | Cc1ccc(C(=O)n2nc(-n3cccc3)c3c(C)cc(C)nc32)cc1 | 16.1%
